# High-throughput results from PubChem.
# G9a block = blocks human histone lysine methyltransferase G9a; Q96KQ7; G9a H3K9 monomethylation, AlphaScreen, 2 h; Potency, µM (titrated, usually from 102 µM), for inactives: at the top dose activity, negative = inhibition, most hits filed as inhibitors; actives 8.8% (n = 350,000); AID 504332; note: % is set by controls: 0 for no effect and ±100 for the full control effect; nearly all actives have a fitted effect of over 75% in size
#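 G9a (20 nM) preincubated 15 min RT with compounds, then 500 nM biotinylated H3K9 peptide and 20 uM SAM added; 2 h RT reaction. Monomethyl-H3K9 product detected by AlphaScreen with anti-H3K9me1 antibody, streptavidin donor and anti-rabbit IgG acceptor beads.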
# Sfp PPTase inh = blocks B. subtilis Sfp PPTase activity. AID 1490. Q9F4F7. Potency, µM, inactives show largest response in the series, negative = inhibition, most hits filed as inhibitors. actives 3.5% (n = 310,000). Biochemical Sfp PPTase activity, qHTS;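 note: the enzyme is Sfp with the accession as filed and its product quenches rhodamine fluorescence; 0% = enzyme reaction without inhibitor and -100% = no enzyme wells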
#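 Fluorescence-quenching assay with 15 nM Sfp, 5 uM rhodamine-CoA and 12.5 uM BHQ-2-labelled ybbR peptide in pH 7.6 Hepes/MgCl2 buffer. Enzyme was pre-incubated with compound for 15 min at room temperature. Rate was taken from the 30-min fluorescence change (525/598 nm).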
# HP1b chromo inh = HP1-beta chromodomain-methylated histone interaction inhibition; Potency, µM (highest dose often 114 µM), for the others: at the highest dose activity change, negative = inhibition, hits mostly inhibitors; AlphaScreen HP1-beta / biotin-H3K9me3 peptide binding; actives 0.56% (n = 390,000); P83916; AID 540317; note: nearly all actives have a fitted effect of over 70% in size
#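 AlphaScreen: HP1-beta (50 nM) preformed 30 min with biotin-H3(1-18)K9me3 peptide (50 nM) in PBS pH 7.4, 0.01% Tween-20. Compound added for 30 min at RT, then streptavidin donor/nickel chelate acceptor beads (10 ug/mL) for 30 min.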
# BAZ2B block = blocks human BAZ2B. Q9UIF8. actives 4.4% (n = 360,000). Potency, µM (series often up to 114 µM), for inactives: top-dose activity change, negative = inhibition, actives largely listed as inhibitors. AlphaScreen BAZ2B-H3K14Ac peptide displacement; note: % is set by controls: 0 for no effect and ±100 for the full control effect; nearly all actives have a fitted effect of over 60% in size
#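 BAZ2B (50 nM) with biotin-H3(5-23)K14Ac peptide (50 nM) in PBS pH 7.4, 0.01% Tween-20, preformed 30 min, then compound 30 min at room temperature; top concentration 110uM. AlphaScreen streptavidin donor/nickel chelate acceptor beads (10 ug/mL final), 20 min dark, signal read.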
# JMJD2A Tudor = inhibitors of human JMJD2A Tudor domain; actives 4.4% (n = 390,000); O75164; AlphaScreen JMJD2A-Tudor / H3K4me3 peptide binding; Potency, µM (doses to about 114 µM), for inactives: at the top dose activity change, negative = inhibition, actives largely listed as inhibitors; AID 504339; note: % is set by controls: 0 for no effect and ±100 for the full control effect; nearly all actives have a fitted effect of over 50% in size
# Numbers without * were called inactive; ? = inconclusive; nt = no result shown; [ ] = remark or other dose. Sampled rows, rich in hits. Any-hit rate of the full collection: about 12%. Calls come from the whole dose curve; as a rule, active = well fitted curve in the direction sought with a large enough effect; inconclusive = small, poorly fitted or top-dose-only effect, or another doubt; inactive = no such curve, though single readings can be large; an effect the other way counts as inactive or inconclusive. Potency is the fitted concentration of half-maximal effect.
SMILES,G9a block,Sfp PPTase inh,HP1b chromo inh,BAZ2B block,JMJD2A Tudor
O=C(/C=C/c1ccco1)OCn1nnc2ccccc2c1=O,35µM*,-72%,17%,56µM*,-13%
O=C(NCc1ccco1)C1CN(S(=O)(=O)c2ccccc2)CCN1S(=O)(=O)c1ccccc1 (configuration not stated),?,10%,16%,3%,-15%
O=C(CCCn1c(=O)[nH]c2cc(Cl)ccc2c1=O)NC1CCCCCC1,-5%,8%,24%,5%,2%
CC(=O)N1CC=CC1(CC(C)C)C(=O)NCc1ccc(C)o1 (configuration not stated),nt,45µM*,nt,nt,nt
Cc1cc(C)n(CC(O)Cn2c3ccccc3c3ccccc32)n1 (configuration not stated),15%[12.7 µM],50µM*,26%,-16%,-13%
CCNC(=O)c1c(N)sc2c1CCCCC2,?,35µM*,nt,5%,nt
CCOCCc1nnc(NC(=O)CN2C(=O)c3ccccc3C2=O)s1,34%[59 µM],-10%,27%,8%,-16%
Cc1ccc(NC(=O)c2cc(NC(=O)c3ccccc3C(=O)O)ccc2N2CCCCC2)cc1,14µM*,-26%,14%,?,-22%
CCc1c(C)sc(NC(=O)OC)c1C(=O)N1CCCCC1,?,50µM*,-9%,-3%,-17%
COc1cccc(C(c2nnnn2C(C)(C)C)N2CCN(C3CCCCC3)CC2)c1OC (configuration not stated),0%,17%,24%,5%,-8%
O=C1CCCN1c1ccc(CNS(=O)(=O)c2ccc(F)cc2)cc1,-2%[59 µM],1%,11%,-5%,-19%
C[C@H](NS(=O)(=O)OCC(Cl)(Cl)Cl)C1CC1c1ccccc1 (some centres not stated),?,10%,-17%,?,45µM*
CC(=O)N/N=C(\C)CC(=O)Nc1ccc2c(c1)OCCO2,45µM*,1%,13%,-38%,-15%
C#CCOCCOCCOCCNc1nc(N2CCN(C(=O)[C@H]([C@@H](C)CC)n3cc([C@@H](N)CO)nn3)CC2)nc(N2CCN(C(=O)[C@H](Cc3cc4ccccc4[nH]3)n3cc([C@@H](N)Cc4ccc(O)cc4)nn3)CC2)n1,?,?,nt,14µM*,nt
Cc1ccccc1NC(=O)CN1CCN(Cc2ccccc2)CC1,-3%,19%,21%,-15%,-8%
c1ccc(-c2nccc(-c3ccco3)n2)nc1,?,7%,32%,32µM*,?
C(=N\Nc1nc(N2CCCCC2)nc(N2CCCCC2)n1)/c1c[nH]c2ccccc12,?,25%,6%,40µM*,35µM*
C=CS(=O)(=O)c1sc(Cl)c(N2CCOCC2)c1[N+](=O)[O-],8.9µM*,22µM*,?,?,79µM*
COc1ccc(NC(=O)CN(c2cc(C)cc(C)c2)S(=O)(=O)c2c(C)n[nH]c2C)cc1,-16%,10%,-9%,6%,50µM*
Cn1cccc1CC(=O)NNC(=S)Nc1ccc(Cl)cc1Cl,45µM*,0%,19%,?,-13%
COc1ccc(Br)cc1C(=O)Nc1ccc(N2CCCC2)cc1,nt,-5%,?,22µM*,?
CSc1nsc(N/N=C/c2ccccc2)c1C#N,-45%,9%,17%,-24%,-17%
COc1cccc(C(c2c(N)[nH]c(=S)[nH]c2=O)c2c(N)[nH]c(=S)[nH]c2=O)c1,nt,79µM*,20%,-8%,?
Cc1csc(NC(=O)c2cc(-c3ccccc3)nc3ccccc23)n1,71µM*,18%,-9%,-33%,-32%
NC(=O)NC(=O)CSc1nc(C2CCCCC2)n(-c2ccccc2)n1,-7%[59 µM],7%,1%,-3%,-10%
SMILES,G9a block,Sfp PPTase inh,HP1b chromo inh,BAZ2B block,JMJD2A Tudor
COc1cc2c(cc1OC)CN(c1ccc(F)cc1[N+](=O)[O-])CC2,35µM*,25µM*,?,40µM*,50µM*
CCOC(=O)CNC(=O)CSc1nnc(SCC(=O)NCC(=O)OCC)s1,18µM*,?,27%,-1%,6%
COc1ccc(N2CCN(CCCNC(=O)c3ccc4nc(N5CCCCC5)sc4c3)CC2)cc1,?,nt,?,25µM*,45µM*
C/C(=N/NC(=O)c1cc2ccccc2cc1O)C1C(=O)c2ccccc2C1=O,40µM*,0%,22µM*,?,16µM*
Cn1c(-c2sccc2OCc2ccccc2)n[nH]c1=S,2.8µM*,13%,?,56µM*,3.2µM*
CC(=O)C(=Nc1ccccc1Cl)NNc1ccc(Cl)cc1,7.9µM*,-15%,50µM*,28µM*,32µM*
[O-]/[N+](=C/c1ccc(F)cc1)c1ccc(Cl)cc1,11µM*,40µM*,4%,-33%,-23%
O=c1c2ccccc2nc2n1CCCCC2,9%[59 µM],21%,17%,5%,-23%
C/C(N)=C(/C#N)C(=O)COC(=O)C(c1ccccc1)c1ccccc1,-2%,4%,-22%,-9%,-20%
C/C=C(\C)C(=O)NCCN1C2=NC[C@H](C(C)C)N2C[C@H]1Cc1ccc(O)cc1,8%[59 µM],0%,3%,-10%,-13%
CCOC(=O)N1CCN(C(=O)CSCC(=O)Nc2nc(-c3ccccc3)cs2)CC1,20%[59 µM],6%,12%,8%,-20%
Cc1ccccc1NCC(=O)N=Nc1c(O)[nH]c2ccc([N+](=O)[O-])cc12,?,6%,43%,-6%,-21%
COc1ccc(Cc2cc(NCc3ccccc3)c3ncn(C(C)C)c3c2)cc1,nt,nt,-36%,nt,40µM*
Cc1ccccc1NC(=S)NCCSc1ccc(Cl)cc1,33%[59 µM],22%,7%,?,89µM*
COc1ccc2c(ccn2S(=O)(=O)c2ccccc2)c1,nt,3%,95%,112%,80%
CS(=O)(=O)c1sc2nc(-c3cccs3)cc(-c3ccccc3)c2c1N,?,10µM*,45%,?,89µM*
CC(=O)Nc1ccc2c(c1)OCCOCCOc1cc(NC(C)=O)ccc1OCCO2,50µM*,11%,9%,-16%,-14%
CC(C)Nc1nnc(SCC(=O)Nc2ccc(F)cc2)s1,40µM*,-12%,11%,3%,-6%
CC(C)(C)NC(=O)CN(Cc1ccc2c(c1)OCO2)C(=O)CNC(=O)c1cccs1,16%,15%,nt,-29%,nt
COc1ccc(OC)c(/C=C2\SC(=S)N(Cc3cccnc3)C2=O)c1,7%[59 µM],?,-4%,?,-31%
